Data on 59 molecules can be found in PubChem BioAssay AID2685 (National Center for Advancing Translational Sciences (NCATS), 2010).

The whole screen tested about 320,000 compounds, of which about 2,100 (0.66%) were called active. Another 53% or so got no clear call; they are omitted. The call rests on the fitted dose curve; in most records, active means well fitted inhibition curve with a large enough effect in the signal ratio, with a control signal flat (not every such curve was filed as active); inconclusive means small, poorly fitted or top-dose-only effect, or effect the other way, or a change in a side signal; inactive means flat fitted curve, though single readings scatter; the % refers to the signal ratio. Many of the other results were omitted from the sample, so actives are more common in it than they were.
Potency means the concentration at half of the fitted maximal effect.

The experiment in a line: qHTS Assay for Lipid Storage Modulators in Drosophila S3 Cells.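 On cell number change: cells counted by Cell Tracker Red CMTPX staining in the red channel.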 Particulars: BODIPY lipid droplet fluorescence, 18-24 h, cells fed with added oleic acid; cell number change: measured here: cell count max response; series mostly up to 46.1 µM. Summed up:
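Drosophila S3 cells loaded with oleic acid (400 uM, as added) and compounds at several concentrations; lipid droplets imaged by 488-nm laser-scanning cytometry, 500–530 nm intensity and object ratio to cell channel. Percent activity normalized to 20 uM Triacsin C.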
On to `Cc1cnc(NC(=O)CCNC(=O)c2ccccc2Cl)s1`, for which the Potency result was “inactive”.
As for `Cc1noc(C(=O)NCc2cccnc2)c1Cl`, the Potency entry was “inactive” and the cell number change amounted to 3.97%.
The corresponding values for `CCOC(=O)Nc1ccc2c(CN3CCN(S(=O)(=O)c4ccccc4)CC3)cc(=O)oc2c1` are “inactive” and 3.64%.
On the same counts, the results for `O=C(NCC1CCCN(C(=O)Cc2ccccc2Cl)C1)c1ccc(F)cc1` (stereo unspecified) are “inactive” and 17.2%.
The corresponding values for `CC(=O)c1ccccc1NC(=O)COC(=O)/C(=C/c1ccccc1)n1nnnc1C` are 7.31 µM (active) and -27.9%.
On to `NS(=O)(=O)c1cccc(NC(=O)COC(=O)C2(c3cccc(F)c3)CCCC2)c1`, for which the Potency entry is “inactive” and the cell number change is -1.45%.
Regarding `CC(C)(C)NC(=O)COC(=O)c1ccccc1Oc1ccccc1`, the Potency result is “inactive”.
As for `CC(=O)c1ccccc1NC(=O)COC(=O)c1c(C)nn(-c2ccccc2)c1C`, the Potency entry is “inactive” and the cell number change is -19.3%.
On the same counts, the results for `CC(C)(C)NC(=O)COC(=O)C1c2ccccc2Oc2ccccc21` are “inactive” and -10.4%.
On to `CC(=O)c1ccccc1NC(=O)COC(=O)c1ccccc1NC(=O)c1ccccc1`, for which the Potency entry is “inactive” and the cell number change is -15%.
The corresponding values for `Cc1nnnn1/C(=C\c1ccccc1)C(=O)OCC(=O)Nc1cccc(S(=O)(=O)N(C)C)c1` are 3.66 µM (active) and -25%.
On the same counts, the results for `CN(C)S(=O)(=O)c1cccc(NC(=O)COC(=O)C2(c3ccccc3F)CCCC2)c1` are 8.2 µM (active) and -25.4%.
On the same counts, the results for `Cc1nnnn1/C(=C\c1ccccc1)C(=O)OCC(=O)NC(C)(C)C` are 4.11 µM (active) and -11.4%.
Turning to `Cc1cc(C(=O)OCC(=O)Nc2cccc(S(=O)(=O)N(C)C)c2)c2ccccc2n1`, the Potency result was “inactive” and the cell number change was -13.9%.
The corresponding values for `CN(C)S(=O)(=O)c1cccc(NC(=O)CSc2nnnn2-c2ccccc2)c1` are “inactive” and -3.51%.
Consider `CN(C)S(=O)(=O)c1cccc(NC(=O)COC(=O)CNC(=O)c2ccccc2F)c1`, for which the Potency entry was “inactive”.
On to `COc1ccc(C2N(c3ccc4c(c3)OCCO4)C(=O)C2(F)F)cc1OC` (stereo unspecified), for which the Potency entry was “inactive” and the cell number change is -17.8%.
The corresponding values for `Cc1c(Cl)cccc1NC(=O)NCc1ccc(F)cc1` are “inactive” and 3.73%.
On to `COc1cccc(-c2noc(C3CCCN(C(=O)c4cccc(F)c4)C3)n2)c1` (stereo unspecified), for which the Potency entry was “inactive” and the cell number change is -8.07%.
The corresponding values for `CCOc1ccc(N(CC(=O)Nc2ccc(C)c(C)c2)S(=O)(=O)c2c(C)[nH]c(=O)[nH]c2=O)cc1` are “inactive” and 10.2%.
On the same counts, the results for `CCC(C)NC(=O)C(=O)NCc1ccncc1` (stereo unspecified) are “inactive” and -9.14%.
On the same counts, the results for `CCc1ccc2oc(C(=O)N3CCN(C)CC3)cc(=O)c2c1` are “inactive” and 14.4%.
Regarding `CC1C/C(=C\c2cccnc2)C(=O)/C(=C/c2cccnc2)C1` (stereo unspecified), the Potency is 5.17 µM (active) and the cell number change was -29%.
On the same counts, the results for `O=C1/C(=C/c2cccnc2)CC/C1=C\c1cccnc1` are “inactive” and -4.02%.
`O=C1/C(=C/c2cccnc2)CCC/C1=C\c1cccnc1`: the Potency was 14.6 µM (active) and the cell number change is -13.8%.
On the same counts, the results for `CC1C/C(=C/c2cccs2)C(=O)/C(=C/c2cccs2)C1` (stereo unspecified) are “inactive” and -17.9%.
On the same counts, the results for `CC(C)/C=C1\CC/C(=C\c2cccnc2)C1=O` are “inactive” and -13.9%.
On the same counts, the results for `O=C1/C(=C/c2cccnc2)Cc2ccc(Cl)cc21` are “inactive” and 24.8%.
As for `CN(C)c1cccc(C(=O)NNC(=O)NC2CCCCC2)c1`, the Potency entry was “inactive” and the cell number change is -5.42%.
The corresponding values for `Cc1cccc2cc(CN(CC3CCCO3)S(=O)(=O)c3ccccc3)c3nnnn3c12` (stereo unspecified) are “inactive” and 3.31%.
On the same counts, the results for `CC(CC(=O)Nc1cccc(F)c1)S(=O)(=O)c1ccc2c(c1)NC(=O)CO2` (stereo unspecified) are “inactive” and 6.92%.
On the same counts, the results for `Cc1ccc2c(c1)/C(=C/c1ccc(F)cc1)C(=O)N2` are “inactive” and 18%.
As to `CC(=O)Nc1ccc(NC2=CC(=O)CC(C)(C)C2)cc1`, the Potency entry is “inactive”.
In the case of `O=C(Nc1ccccc1C(=O)NCCCN1CCOCC1)c1ccc(F)cc1F`, the Potency result is “inactive” and the cell number change is 3.6%.
On to `Cc1ccc(NC(=S)N(CCN2CCOCC2)Cc2ccccc2F)cc1`, for which the Potency entry was “inactive” and the cell number change was -12.7%.
On the same counts, the results for `COc1ccc(NS(=O)(=O)CC23CCC(CC2=O)C3(C)C)cc1` (stereo unspecified) are “inactive” and 6.22%.
The corresponding values for `CCCNC(=O)Cn1cnc2sc(C(=O)N3CCN(Cc4ccc5c(c4)OCO5)CC3)c(C)c2c1=O` are “inactive” and 8.92%.
On the same counts, the results for `CC1CCN(C(=O)CCNS(=O)(=O)c2ccccc2)CC1` are “inactive” and 9.54%.
As for `CC(=O)NC12CC3CC(C1)CC(C(=O)Nc1nc4c(C)cccc4s1)(C3)C2`, the Potency was 5.8 µM (active) and the cell number change was determined as -14.2%.
In the case of `CNc1c(NS(=O)(=O)c2cc(OC)ccc2OC)c(=O)oc2ccccc12`, the Potency result is “inactive” and the cell number change turned out to be -19.8%.
The corresponding values for `Cc1ccc(CCNC(=O)CCNS(=O)(=O)c2ccc3c(c2)oc(=O)n3C)cc1` are “inactive” and 0.906%.
On the same counts, the results for `NC1=NC(=O)/C(=C/c2cccs2)S1` are “inactive” and -5.63%.
Turning to `COCCNC(=O)C1(C)C=CC2(CCCCC2)N1C(=O)c1ccccc1` (stereo unspecified), the Potency entry is “inactive” and the cell number change was -12.7%.
With `CCc1ccc(CNC(=O)CCCn2c(=O)c3cccn3c3cccnc32)cc1`, the Potency result is “inactive”.
For `CC(=O)Nc1ccc(S(=O)(=O)NC2CC2)cc1`, the Potency entry is “inactive” and the cell number change was found to be -7.3%.
On the same counts, the results for `COc1cc(C(=O)NCCC2=CCCCC2)ccc1OC1CCN(C(C)=O)CC1` are “inactive” and 8.8%.
Turning to `Cc1cc(-c2ccc(C)c(S(=O)(=O)N3CC(=O)Nc4ccccc43)c2)on1`, the Potency was 1.03 µM (active) and the cell number change is 3.36%.
On to `CSc1cccc(NC(=O)N2CCc3ccc(NC(=O)c4ccccn4)cc3C2)c1`, for which the Potency result was “inactive” and the cell number change was -11.2%.
The corresponding values for `C=CCOc1ccccc1CNc1ccc2c(c1)OCCO2` are “inactive” and -4.69%.
On the same counts, the results for `O=C(NCCS(=O)(=O)N1CCN(c2ccc(F)cc2)CC1)C1CC(=O)N(c2ccccc2)C1` (stereo unspecified) are “inactive” and 4.61%.
On the same counts, the results for `Oc1ccc2ccccc2c1N=Nc1ccc(F)cc1` are 5.8 µM (active) and -18.6%.
Regarding `CCCc1ccc(S(=O)(=O)N(C)S(=O)(=O)c2ccc(F)cc2)cc1`, the Potency was 0.82 µM (active) and the cell number change stood at 17.6%.
On the same counts, the results for `Cc1ccnc2c1ccc1c(C)ccnc12` are “inactive” and -0.829%.
Regarding `Cc1ccc2c(c1)COc1c3ccc(C(=O)N4CCCCC4)cc3nn1-2`, the Potency result is “inactive” and the cell number change stood at -6.37%.
Consider `Cc1ccc(C(C)C)c(OCC(=O)Nc2ccc3c(c2)nc(CCN2CCCCC2)n3C)c1`, for which the Potency entry was “inactive”.
Consider `Cc1cc2occ(CC(=O)Nc3nccs3)c2cc1C(C)C`, for which the Potency result is “inactive”.
Turning to `O=C(/C(=C/c1ccccc1)c1ccccc1)N1CCCCC1`, the Potency result is “inactive” and the cell number change was determined as -13.6%.
On the same counts, the results for `O=C1c2cc3ccccc3c(-c3ccccc3)c2C(=O)N1c1ccccn1` are 23.1 µM (active) and -7.79%.
On the same counts, the results for `O=C(Nc1ccccc1)c1ccc(NCCc2ccccc2)c([N+](=O)[O-])c1` are “inactive” and -13.2%.
